Experimental data reported in PubChem BioAssay (NCI).
Compounds without any hit were thinned out: in the full panel of roughly 79,000, 15% have a hit. Unmarked numbers belong to inactive results. Active and inactive are the calls of the source. Rule as the data show it: active = growth inhibition above about 70%; inactive = the rest.

What was measured:
[1] = NCI Yeast Anticancer Drug Screen. Data for the rad50 strain (AID 155);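 also: 0% = growth of vehicle-only cultures of the same strain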; details: S. cerevisiae rad50 strain growth inhibition, active compounds read high
Summary of the method: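 Yeast carrying a defined DNA repair defect were exposed to test compounds, and growth was compared with vehicle-treated controls to give percent inhibition.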

[2] = NCI Yeast Anticancer Drug Screen. Data for the mec2-1 strain (AID 157); details: S. cerevisiae mec2-1 strain, active compounds read high
Summary of the method: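 Vehicle-treated cultures served as reference for growth inhibition of compound-exposed mec2-1 yeast.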

[3] = NCI Yeast Anticancer Drug Screen. Data for the sgs1 mgt1 strain (AID 161);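 also: 0% = growth of cultures given vehicle only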; details: S. cerevisiae sgs1 mgt1 strain, active compounds read high
Summary of the method: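 Test agents were incubated with a DNA-repair-mutant yeast strain. Growth was then read and compared against vehicle-treated controls.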

[4] = NCI Yeast Anticancer Drug Screen. Data for the cln2 rad14 strain (AID 165);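 also: 0% = growth equal to vehicle treated cultures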; details: S. cerevisiae cln2 rad14 strain, active compounds read high
Summary of the method: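 Each compound was tested on cln2 rad14 yeast. Inhibition of growth was calculated against vehicle-exposed controls.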

[5] = NCI Yeast Anticancer Drug Screen. Data for the bub3 strain (AID 167); details: S. cerevisiae bub3 mutant strain, active compounds read high
Summary of the method: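 Compounds were applied to a genetically altered yeast strain carrying a cell-cycle control defect. Growth inhibition was scored against vehicle-treated controls.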

[6] = NCI Yeast Anticancer Drug Screen. Data for the mlh1 rad18 strain (AID 175); details: S. cerevisiae mlh1 rad18 strain growth inhibition, active compounds read high
Summary of the method: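 Vehicle-treated cultures served as the reference for growth inhibition in a yeast strain carrying DNA damage repair alterations exposed to each compound.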

[7] = at 5.0 µM (retest, dose inferred, filed as 0.5)
[8] = at 50.0 µM (retest, dose inferred, filed as 5.0)

Row | Structure (SMILES) | growth inhibition [1, 7] | growth inhibition [1, 8] | growth inhibition ([1]; at 50.0 µM) | growth inhibition [2, 7] | growth inhibition [2, 8] | growth inhibition ([2]; at 50.0 µM) | growth inhibition [3, 7] | growth inhibition [3, 8] | growth inhibition ([3]; at 50.0 µM) | growth inhibition [4, 7] | growth inhibition [4, 8] | growth inhibition ([4]; at 50.0 µM) | growth inhibition [5, 7] | growth inhibition [5, 8] | growth inhibition ([5]; at 50.0 µM) | growth inhibition [6, 7] | growth inhibition [6, 8] | growth inhibition ([6]; at 50.0 µM)
1 | C[P+](c1ccccc1)(c1ccc(Cl)cc1)c1ccc(Cl)cc1 | -26% | 72% (active) | 50.6% | -3% | 28% | 28.7% | 0% | 81% (active) | 71.9% (active) | -3% | 1% | -39.3% | -1% | 75% (active) | 69.5% | 12% | 59% | 46.9%
2 | CCN(CC)CCOC(=O)C1CCCCC1C(=O)C1CCCCC1 (configuration not stated) | -3% | 3% | 29.4% | -3% | 0% | -1.6% | -7% | 5% | 21.4% | -2% | 8% | 34.5% | -3% | 14% | 0.85% | 1% | 1% | 11.7%
3 | OC(CN1CCC(c2ccccc2)CC1)c1ccc(Br)cc1 (configuration not stated) | 57% | 74% (active) | 87.7% (active) | 32% | 53% | 61.2% | 66% | 64% | 83.2% (active) | 64% | 77% (active) | 76.8% (active) | 58% | 93% (active) | 82.7% (active) | 80% (active) | 91% (active) | 80.5% (active)
4 | COC(=O)C1(Cc2ccc(C)cc2)Cc2c(C)cccc2C1=O (configuration not stated) | -2% | 47% | 70.3% (active) | -2% | 35% | 39.9% | 13% | 45% | 75.8% (active) | 6% | 32% | 55.9% | 17% | 71% (active) | 75.2% (active) | -1% | 54% | 54.4%
5 | CCCCCCCCCCCC(=O)C(=O)c1ccc(O)cc1O | 52% | 88% (active) | 93.8% (active) | 87% (active) | 93% (active) | 97.3% (active) | 91% (active) | 92% (active) | 96.4% (active) | 25% | 84% (active) | 95.5% (active) | 45% | 90% (active) | 95.8% (active) | 87% (active) | 92% (active) | 96.7% (active)
6 | N#CC(C#N)=c1c2nsnc2c(=C(C#N)C#N)c2nsnc12 | 71% (active) | 88% (active) | -9.1% | 19% | 82% (active) | -1.6% | 52% | 90% (active) | -9.75% | 55% | 83% (active) | -47.7% | 60% | 91% (active) | -14.2% | 36% | 87% (active) | 7.45%
7 | CCCCCCCCCCSC(=NCC)NCC | 2% | 99% (active) | 66.9% | 4% | 99% (active) | 49.9% | 51% | 99% (active) | 46.7% | -6% | 99% (active) | 77.3% (active) | 27% | 99% (active) | 59% | 0% | 99% (active) | 99.5% (active)
8 | COC(=O)c1ccccc1CC1Cc2cccc(C)c2C1=O (configuration not stated) | -2% | 28% | 65.2% | -3% | 47% | 51% | 14% | 64% | 67.6% | -2% | 11% | 24.4% | 5% | 80% (active) | 79.7% (active) | 1% | 40% | 76% (active)
9 | CCCN(CCC)CCNc1ccc(C)c2sc3ccccc3c(=O)c12 | 19% | 99% (active) | 99.7% (active) | 4% | 100% (active) | 99.7% (active) | 42% | 100% (active) | 99.5% (active) | 19% | 99% (active) | 99.5% (active) | 35% | 99% (active) | 99.4% (active) | 31% | 99% (active) | 99.5% (active)
10 | Cc1nc(N)sc1N=Nc1cc(Cl)c([N+](=O)[O-])cc1Cl | -4% | 26% | 38% | -7% | 33% | 39.5% | 4% | 77% (active) | 70.2% (active) | 4% | 2% | 35.1% | 4% | 7% | 47.5% | 11% | 78% (active) | 78.1% (active)
11 | CCCCCCCCCCCCCCCCOCC(Cl)COP(=O)(O)OP(=O)(O)OCC1OC(n2cc(C)c(=O)[nH]c2=O)CC1O (configuration not stated) | 27% | 99% (active) | 86% (active) | 30% | 94% (active) | 59.6% | 90% (active) | 99% (active) | 93% (active) | 22% | 85% (active) | 63.1% | 50% | 97% (active) | 79.5% (active) | 67% | 97% (active) | 84.7% (active)
12 | C[N+](C)(C)CC(=O)N/N=C/c1oc(-c2c(O)ccc3ccccc23)c(-c2c(O)ccc3ccccc23)c1[N+](=O)[O-] | 57% | 57% | 90% (active) | 47% | 47% | 90.6% (active) | 51% | 51% | 90.2% (active) | 13% | 13% | 80.9% (active) | 44% | 44% | 84.4% (active) | 58% | 58% | 84.2% (active)
13 | Cc1ccc(/C=N/NS(=O)(=O)c2ccccc2)c(C)c1 | -27% | 25% | 30.6% | -10% | 1% | 18.9% | 1% | 15% | 15% | -23% | 42% | -25.8% | 3% | 41% | 11.1% | -11% | 46% | 36.9%
14 | CC(=O)Sc1ccccc1C(=O)NCc1ccc(Cl)cc1 | 2% | 97% (active) | 97.8% (active) | -8% | 98% (active) | 99% (active) | 2% | 97% (active) | 97.8% (active) | -12% | 94% (active) | 98.5% (active) | 0% | 96% (active) | 98.5% (active) | 13% | 96% (active) | 98.7% (active)
